Pol eta inh: DNA polymerase eta (human) inhibition. 390,000 tested, 1.2% active. Potency, µM (highest dose often 114 µM), for inactives: at the top dose activity change, negative = inhibition, actives largely listed as inhibitors. recombinant Pol eta, fluorescent DNA replication assay. AID 588591; note: % is set by controls: 0 for no effect and ±100 for the full control effect
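Pol eta at 10 nM preincubated with compounds 15 min at room temperature; reaction started with fluorescent substrate (50 nM final) and read kinetically at 0 and 10 min.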
FEN1 inhibitor: human FEN1 inhibition; P39748; Recombinant FEN1 flap cleavage, fluorescence, 15 min; Potency, µM (highest dose often 114 µM), for inactives: top-dose activity change, negative = inhibition, usual class: inhibitors; 390,000 tested, 0.35% active; note: % is set by controls: 0 for no effect and ±100 for the full control effect; nearly all actives have a fitted effect of over 65% in size
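Quantitative HTS format: each compound was titrated, incubated with 10 nM nuclease for 15 min at room temperature, then challenged with flap substrate at 50 nM final. Signal change over 15 min gave concentration–effect curves.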
Pol kappa inh: inhibitors of human DNA polymerase kappa. Potency, µM (doses to about 107 µM), for the others: top-dose activity, negative = inhibition, actives largely listed as inhibitors. 400,000 tested, 0.53% active. purified Pol kappa, fluorescent DNA synthesis assay, 10 min; note: % is set by controls: 0 for no effect and ±100 for the full control effect
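Kinetic fluorescence screen: compound preincubated 15 min RT with 10 nM enzyme; 50 nM substrate (final) initiates; reads at 0/10 min.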
WRN inhibitor: blocks human WRN helicase | Q14191 | WRN helicase unwinding, fluorescent forked duplex, kinetic | Potency, µM (top dose mostly 114 µM), for inactives: at the highest dose activity change, negative = inhibition, actives largely listed as inhibitors | 360,000 tested, 0.46% active | AID 651768; note: % is set by controls: 0 for no effect and ±100 for the full control effect; nearly all actives have a fitted effect of over 55% in size
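Enzyme (20 nM final) and test compound sit together 15 min at room temperature before substrate addition. Substrate is a single-forked duplex oligonucleotide (100 nM) labelled with fluorophore and quencher, with 2 mM ATP; helicase unwinding raises red fluorescence, read kinetically.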
Pol iota inh: blocks human DNA polymerase iota activity; Q9UNA4; Pol iota fluorescent replication assay, 10 min; Potency, µM (doses to about 115 µM), without a hit: top-dose activity, negative = inhibition, most hits filed as inhibitors; 390,000 tested, 1% active; AID 588590
Target sequence (Q9UNA4 whole entry, looked up): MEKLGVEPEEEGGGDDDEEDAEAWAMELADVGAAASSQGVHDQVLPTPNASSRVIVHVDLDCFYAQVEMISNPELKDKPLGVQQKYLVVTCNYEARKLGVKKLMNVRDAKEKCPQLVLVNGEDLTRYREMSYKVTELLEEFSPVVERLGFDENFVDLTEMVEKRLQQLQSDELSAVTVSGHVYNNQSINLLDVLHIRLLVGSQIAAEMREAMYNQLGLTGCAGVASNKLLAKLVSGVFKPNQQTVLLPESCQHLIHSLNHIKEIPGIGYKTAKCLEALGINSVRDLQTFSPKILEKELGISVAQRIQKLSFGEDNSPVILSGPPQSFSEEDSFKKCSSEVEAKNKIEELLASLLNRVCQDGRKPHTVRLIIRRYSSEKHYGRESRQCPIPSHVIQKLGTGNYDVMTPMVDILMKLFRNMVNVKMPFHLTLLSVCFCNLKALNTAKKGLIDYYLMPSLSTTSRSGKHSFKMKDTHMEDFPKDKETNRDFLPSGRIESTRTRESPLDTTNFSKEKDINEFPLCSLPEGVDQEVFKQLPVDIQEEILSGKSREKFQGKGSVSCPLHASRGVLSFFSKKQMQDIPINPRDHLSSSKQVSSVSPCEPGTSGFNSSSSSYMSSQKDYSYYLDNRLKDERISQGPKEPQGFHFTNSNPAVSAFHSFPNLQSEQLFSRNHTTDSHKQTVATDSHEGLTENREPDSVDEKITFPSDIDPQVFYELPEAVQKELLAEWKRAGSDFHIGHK
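Pol iota at 10 nM preincubated 15 min with compounds at room temperature; reaction started with fluorescent substrate, 50 nM final. Fluorescence read kinetically at 0 and 10 min; buffer-only wells as negative control.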
POLB inh: inhibitors of human DNA polymerase beta | Potency, µM (titrated, usually from 114 µM), for the others: at the top dose activity change, negative = inhibition, most hits filed as inhibitors | 340,000 tested, 1.3% active | P06746 | Pol beta primer extension/strand displacement, fluorescence kinetic; note: % is set by controls: 0 for no effect and ±100 for the full control effect
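Curves were derived by four-parameter Hill fits of normalized qHTS data. The kinetic fluorescent primer-extension read was taken at 0 and 10 min after 50 nM substrate, following a 15 min room-temperature preincubation of 10 nM enzyme with compounds.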
The depositor's hits bear a star; u = inconclusive; x = no result given; ! = repeats disagree; [ ] = another dose, or the depositor's remark. This is a sample that favours compounds with a hit; in the whole collection about 2.4% have one here. Calls come from the whole dose curve; as a rule, active = well fitted curve in the direction sought with a large enough effect; inconclusive = small, poorly fitted or top-dose-only effect, or another doubt; inactive = no such curve, though single readings can be large; an effect the other way counts as inactive or inconclusive. Potency is the fitted concentration of half-maximal effect.

SMILES	Pol eta inh	FEN1 inhibitor	Pol kappa inh	WRN inhibitor	Pol iota inh	POLB inh
COCCCNC(=O)CSc1nc2cc3c(cc2c(=O)n1CCCC(=O)NCc1ccc2c(c1)OCO2)OCO3	13%	18%	-6%[60.1 µM]	x	1%	2%
CCOC(=O)c1ccc(N2C(=O)C3CC=CCC3C2=O)cc1 (configuration not stated)	-7%	-2%	-9%	-11%	89µM*	-2%
C(=C\c1nc2ccccc2s1)/c1ccc2c(c1)OCO2	x	-23%	0%	x	1%	x
CCn1c(C(=O)N2CCC(C(=O)NCCc3ccc(OC)cc3OC)CC2)cc2sccc21	-7%	12%	u	x	u	-3%
CC(/C=C1\SC(=S)N(CCCC(=O)Nc2ccc(C(=O)O)cc2)C1=O)=C\c1ccccc1	32µM*	-4%	-27%	-12%[11.6 µM]	u	u
COc1ccc(C2C=C(c3ccccc3)Nc3nc(NS(=O)(=O)c4ccc(Cl)cc4)nn32)cc1 (configuration not stated)	89µM*	-6%	1%	x	28%	12%
C/C(CC(=O)Nc1cccc(Cl)c1Cl)=N\NC(=O)c1ccccc1C	-12%	13%	1%	-8%	9%	50µM*
CCOC(=O)CN1C(=O)S/C(=C/c2ccco2)C1=O	-18%	2%	-11%	-9%	64%	-6%
Cc1ccc(-c2nn(-c3ccccc3)cc2C2CC(c3cccs3)=NN2C(=O)CCCC(=O)O)cc1 (configuration not stated)	u	50µM*	-2%	u	4%	-6%
O=c1c(Cl)c(O)c2cccc3c4ccccc4n1c23	u	u	-5%	-30%	1%	u
C=CCN1C(=O)/C(=C/c2ccc(O)c(OC)c2)S/C1=N/c1nccs1	-18%	u	-17%	-22%	-26%	1%
COC(=O)/C=C\C(C#N)(C#N)N=Cc1ccc(OC)cc1	-5%	-3%	-17%	56µM*	11%	x
CC(C)(C)n1ncc2c(=O)n(Cc3ccccc3F)cnc21	x	-6%	9%	x	14%	x
CN[C@H](C)CCC=C(C)C	x	-18%	-4%[19.4 µM]	x	5%	x
Cc1ccc(Cl)cc1NC(=S)N(Cc1ccco1)C(C)c1cccs1 (configuration not stated)	-12%	-9%	-2%	-6%	79µM*	8%
Cc1cc(-c2nnc(SCC(=O)c3ccc4c(c3)OCCO4)o2)no1	-13%	-5%	-7%	1%	54%	40µM*
Cc1cccc(C(=O)N/N=C/c2ccoc2)c1	u	19%	u	-8%[11.6 µM]	u	25µM*
COCCCn1cnc2c(c1=O)c1nc3ccccc3nc1n2-c1ccc(C)cc1	-5%	-3%	-11%	-1%	6%	35µM*
Cc1nnc2c3ccccc3nc(Nc3ccccc3C(=O)O)n12	79µM*	u	-11%	x	-13%	-28%
Cc1cccc(NC(=O)N2CCC(CN3CCCCCC3)CC2)c1C	-14%	1%	-8%	x	2%	4%
O=C1C(O)=C(O)C(=O)c2ccccc21	32µM*	u	-14%	5%	7.9µM*	x
Cc1ccc(NC(=O)Nc2ccc(S(N)(=O)=O)cc2)cc1	-10%	0%	2%	-1%	47%	-5%
O=C(O)/C=C/c1ccc(S(=O)(=O)Nc2cccnc2)cc1	2%	-3%	-6%	-32%	142%	3%
COc1cc2nc(N3CCCN(C)CC3)nc(NC3CCNCC3)c2cc1OC	x	25µM*	-15%	x	u	x
CN(C)c1ccc(C=c2c3ccccc3n3c2cc(-c2ccc(Cl)cc2)[n+]3C)cc1	u	22µM*	-11%	28µM*	u	x
COc1cc(NC(=O)C2=CC(c3ccc(F)cc3)=NS(=O)(=O)N2C)cc(OC)c1OC	-17%	17%	-2%	x	10%	-10%

Screening data deposited in PubChem by National Center for Advancing Translational Sciences (NCATS).
